# Reference: the supplement of paper PMC6992640
# ± gives the standard deviation of the averaged measurements.
# System: HCI11 (cells of an ER-positive luminal breast cancer xenograft)
# Assay: cell viability (% of vehicle); higher = less cytotoxic
# Details: 10 µM; 72 h
# 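Note: PDX cells carrying CMV promoter-driven luciferase, viability read as total photon flux per second by IVIS imaging following D-luciferin, vehicle control 0.1% DMSO.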
row,SMILES,cell viability
1,CCOC(=O)CC(=O)N1CCSC1COc1ccccc1OC (centres undefined) [Moguisteine],89.5
2,CC(Cc1cc2c(c(C(N)=O)c1)N(CCCO)CC2)NCCOc1ccccc1OCC(F)(F)F (centres undefined) [Silodosin],127
3,COc1ccc(CN(CCN(C)C)c2ccccn2)cc1.O=C(O)/C=C\C(=O)O [Mepyramine maleate],93.9
4,O=C(O)CCNC(=O)c1ccc(/N=N/c2ccc(O)c(C(=O)O)c2)cc1 [Balsalazide],91.1
5,COC(=O)CCc1ccc(OCC(O)CNC(C)C)cc1.Cl (centres undefined) [Esmolol HCl],95.3
6,Cc1ncc([N+](=O)[O-])n1CCO [Metronidazole],89.6
7,CCCCc1nc(Cl)c(CO)n1Cc1ccc(-c2ccccc2-c2nnn[n-]2)cc1.[K+] [Losartan Potassium (DuP 753)],79
8,CC(C)(C)C(=O)C(Oc1ccc(Cl)cc1)n1ccnc1 (centres undefined) [Climbazole],98.8
9,Nc1ccc(C(=O)NCC(=O)[O-])cc1.[Na+] [Sodium 4-amiropparaty Hyalrate],110
10,Cl.Clc1ccc2nsnc2c1NC1=NCCN1 [Tizanidine HCl],102
11,Cc1nnc(C(=O)NC(C)(C)c2nc(C(=O)NCc3ccc(F)cc3)c(O)c(=O)n2C)o1 [Raltegravir (MK-0518)],116
12,Cc1c(F)cc(C(=O)NC2CC2)cc1-c1ccc(C(=O)NCC(C)(C)C)cn1 [Losmapimod],60
13,CCCC(C(=O)OCCN(CC)CC)(c1ccccc1)c1ccccc1.Cl [SKF 525A (hydrochloride)],66.3

# System: HCI13 (cells of an ER-positive luminal breast cancer xenograft)
# Assay: as above
# Details: 10 µM; 72 h
row,SMILES,cell viability
1,O=C1NC(=O)[C@@H](c2c[nH]c3ccccc23)[C@H]1c1cn2c3c(cccc13)CCC2 [Tivantinib (ARQ 197)],43.6 ± 9.6
2,CCC1(O)CC2CN(CCc3c([nH]c4ccccc34)C(C(=O)OC)(c3cc4c(cc3OC)N(C)C3C(O)(C(=O)OC)C(OC(C)=O)C5(CC)C=CCN6CCC43C65)C2)C1 (centres undefined) [vinblastine],37.6 ± 3.4
3,Nc1ccn(C2CCC(CO)O2)c(=O)n1 (centres undefined) [Zalcitabine],91.99 ± 0.76
4,CCc1nc(N)nc(N)c1-c1ccc(Cl)cc1 [Pyrimethamine],105 ± 12
5,C=C[C@]1(C)C[C@@H](OC(=O)CSC2C[C@H]3CC[C@@H](C2)N3C)[C@]2(C)[C@H](C)CC[C@]3(CCC(=O)[C@H]32)[C@@H](C)[C@@H]1O (some centres undefined) [Retapamulin],111 ± 10
6,Nc1ccc(S(N)(=O)=O)cc1 [Sulfanilamide],164 ± 9.1
7,CN(C)CCC(c1ccc(Br)cc1)c1ccccn1.O=C(O)C=CC(=O)O (centres undefined) [Brompheniramine hydrogen maleate],142 ± 4.6
8,O=C1CCC(N2C(=O)c3ccccc3C2=O)C(=O)N1 (centres undefined) [Thalidomide],129 ± 15
9,Cc1cccc(-c2nn3c(c2-c2ccnc4ccc(C(N)=O)cc24)CCC3)n1,56.3 ± 6.4
10,O=C(CS(=O)Cc1ccco1)NCC=CCOc1cc(CN2CCCCC2)ccn1 (centres undefined) [Lafutidine],190 ± 46
11,c1ccc(-c2ccc(C(c3ccccc3)n3ccnc3)cc2)cc1 (centres undefined) [Bifonazole],84.3 ± 22
12,Nc1nccs1 [Aminothiazole],98.3 ± 7.8
13,NC(=O)N1c2ccccc2C=Cc2ccccc21 [Carbamazepine],91.8 ± 1.1
14,CN(CC=CC#CC(C)(C)C)Cc1cccc2ccccc12 [Terbinafine],111 ± 26
15,CCCN1CCCCC1C(=O)Nc1c(C)cccc1C.Cl.O (centres undefined) [Ropivacaine hydrochloride monohydrate],110.3 ± 0.64
16,NCCCCC(NC(CCc1ccccc1)C(=O)O)C(=O)N1CCCC1C(=O)O.O.O (centres undefined) [Lisinopril dihydrate],113 ± 3.5
17,Cn1c(=O)cc(N2CCCC(N)C2)n(Cc2cc(F)ccc2C#N)c1=O (centres undefined) [Trelagliptin],104 ± 1.3
18,Nc1ccn(C2CSC(CO)O2)c(=O)n1 (centres undefined) [Lamivudine],124 ± 7.9
19,Clc1ccc(C(Cn2ccnc2)OCc2csc3c(Cl)cccc23)c(Cl)c1.O=[N+]([O-])O (centres undefined) [Sertaconazole nitrate],44.6 ± 5.4
20,O=C(O)c1cc(-c2ccccc2)nc2ccccc12 [Cinchophen],111 ± 1.3
21,CN1CCCC(n2nc(Cc3ccc(Cl)cc3)c3ccccc3c2=O)CC1.Cl (centres undefined) [Azelastine HCl],113 ± 22
